Data: publication PMC10812921, “Transcriptional Coactivator BOB1 (OBF1, OCA-B) Modulates the Specificity of DNA Recognition by the POU-Domain Factors OCT1 and OCT2 in a Monomeric Configuration”

Assays:
POU1 (OCT1 POU domain) = POU1 (OCT1 POU domain) (human, UniProt P14859 260-458); assay: EMSA-SELEX-seq; no BOB1; 20 mM Tris-HCl pH 7.6, 140 mM NaCl, 10% glycerol, 0.5 mM EDTA, 0.05% Triton X-100, 0.1 mg/mL BSA, 0.1 mg/mL poly(dI-dC), 5 mM DTT, room temperature, 20 min; high values mean tight binding; details: protein: recombinant; dsDNA, one strand shown
Sequence of POU1 (OCT1 POU domain) (P14859 260-458): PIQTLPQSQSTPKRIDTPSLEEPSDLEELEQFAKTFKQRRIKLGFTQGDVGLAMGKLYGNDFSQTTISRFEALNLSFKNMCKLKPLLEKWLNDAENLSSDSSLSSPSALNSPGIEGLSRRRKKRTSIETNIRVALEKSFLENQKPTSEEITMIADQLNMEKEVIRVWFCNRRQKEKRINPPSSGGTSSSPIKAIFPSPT
Summary of the method: (§1)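 Tagged POU-domain proteins were expressed in E. coli BL21, purified under denaturing conditions and renatured. Then 30 ng was mixed with 300 ng of a PCR-amplified double-stranded random 35-nt library, with or without 28 ng coactivator protein, in 20 μL Tris–HCl pH 7.6 binding buffer for 20 min at RT. Complex bands were cut from native 6% PAGE, eluted and PCR-amplified over four rounds, then Illumina-sequenced. Binding preference is the percentage of sequenced 8-mers matching a motif pattern.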

POU2 (OCT2 POU domain) = biological target: T1, POU2 (OCT2 POU domain) (human, UniProt P09086 175-386); assay: as above; details: protein: recombinant; dsDNA, one strand shown
T1 sequence: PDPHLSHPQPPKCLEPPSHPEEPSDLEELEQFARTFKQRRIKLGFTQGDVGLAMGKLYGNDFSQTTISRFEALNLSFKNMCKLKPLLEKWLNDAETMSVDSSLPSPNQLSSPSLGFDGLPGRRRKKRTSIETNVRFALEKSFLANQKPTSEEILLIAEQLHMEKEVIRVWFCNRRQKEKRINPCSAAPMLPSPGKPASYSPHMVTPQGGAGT
Summary of the method: as §1

[1] = biological target: POU1 (OCT1 POU domain);BOB1 (OBF1, OCA-B) (human;human, UniProt P14859;Q16633 260-458;1-256, |); assay: EMSA-SELEX-seq; with BOB1 (ternary complex band); 20 mM Tris-HCl pH 7.6, 140 mM NaCl, 10% glycerol, 0.5 mM EDTA, 0.05% Triton X-100, 0.1 mg/mL BSA, 0.1 mg/mL poly(dI-dC), 5 mM DTT, room temperature, 20 min; high values mean tight binding; details: protein: recombinant;recombinant; copies: 1;1; dsDNA, one strand shown
Summary of the method: as §1

[2] = biological target: T2, POU2 (OCT2 POU domain);BOB1 (OBF1, OCA-B) (human;human, UniProt P09086;Q16633 175-386;1-256, |); assay: as above; details: protein: recombinant;recombinant; copies: 1;1; dsDNA, one strand shown
T2 sequence 1: T1 sequence
T2 sequence 2: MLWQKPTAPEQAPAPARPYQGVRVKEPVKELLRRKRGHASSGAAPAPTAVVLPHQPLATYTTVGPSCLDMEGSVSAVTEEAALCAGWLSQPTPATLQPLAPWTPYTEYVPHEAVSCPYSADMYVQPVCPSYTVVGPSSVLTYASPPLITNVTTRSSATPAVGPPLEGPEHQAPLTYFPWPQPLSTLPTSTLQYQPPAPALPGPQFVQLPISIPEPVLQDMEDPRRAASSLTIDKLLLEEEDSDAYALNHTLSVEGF
Summary of the method: as §1

| Sequence | binding signal (POU1 (OCT1 POU domain)) | binding signal (POU2 (OCT2 POU domain)) | binding signal [1] | binding signal [2] |
| --- | --- | --- | --- | --- |
| ACCATAAA | 0.0625 % of ANNNNAAN 8-mers | 0.0662 % of ANNNNAAN 8-mers | 0.0304 % of ANNNNAAN 8-mers | 0.0264 % of ANNNNAAN 8-mers |
| AGTAAAAC | 0.0427 % of ANNNNAAN 8-mers | 0.0391 % of ANNNNAAN 8-mers | 0.0663 % of ANNNNAAN 8-mers | 0.0454 % of ANNNNAAN 8-mers |
| ACGAGAAA | 0.0381 % of ANNNNAAN 8-mers | 0.0437 % of ANNNNAAN 8-mers | 0.0355 % of ANNNNAAN 8-mers | 0.038 % of ANNNNAAN 8-mers |
| ATCTGAAG | 0.0297 % of ANNNNAAN 8-mers | 0.0409 % of ANNNNAAN 8-mers | 0.0359 % of ANNNNAAN 8-mers | 0.0413 % of ANNNNAAN 8-mers |
| AAAGAAAA | 0.0988 % of ANNNNAAN 8-mers | 0.0892 % of ANNNNAAN 8-mers | 0.132 % of ANNNNAAN 8-mers | 0.0693 % of ANNNNAAN 8-mers |
| AATTGAAC | 0.0492 % of ANNNNAAN 8-mers | 0.0575 % of ANNNNAAN 8-mers | 0.0386 % of ANNNNAAN 8-mers | 0.052 % of ANNNNAAN 8-mers |
| AGATCAAC | 0.0175 % of ANNNNAAN 8-mers | 0.0207 % of ANNNNAAN 8-mers | 0.0211 % of ANNNNAAN 8-mers | 0.0338 % of ANNNNAAN 8-mers |
| ACAAAAAA | 0.0656 % of ANNNNAAN 8-mers | 0.0621 % of ANNNNAAN 8-mers | 0.0808 % of ANNNNAAN 8-mers | 0.0528 % of ANNNNAAN 8-mers |
| AAATAAAC | 0.116 % of ANNNNAAN 8-mers | 0.119 % of ANNNNAAN 8-mers | 0.142 % of ANNNNAAN 8-mers | 0.13 % of ANNNNAAN 8-mers |
| AAGTGAAC | 0.0233 % of ANNNNAAN 8-mers | 0.0305 % of ANNNNAAN 8-mers | 0.0254 % of ANNNNAAN 8-mers | 0.0388 % of ANNNNAAN 8-mers |
| ACTTGAAA | 0.0317 % of ANNNNAAN 8-mers | 0.042 % of ANNNNAAN 8-mers | 0.0433 % of ANNNNAAN 8-mers | 0.0371 % of ANNNNAAN 8-mers |
| AACATAAT | 0.134 % of ANNNNAAN 8-mers | 0.174 % of ANNNNAAN 8-mers | 0.0515 % of ANNNNAAN 8-mers | 0.071 % of ANNNNAAN 8-mers |
| ATGACAAT | 0.0576 % of ANNNNAAN 8-mers | 0.0737 % of ANNNNAAN 8-mers | 0.0453 % of ANNNNAAN 8-mers | 0.0471 % of ANNNNAAN 8-mers |
| ACTTGAAT | 0.0828 % of ANNNNAAN 8-mers | 0.0961 % of ANNNNAAN 8-mers | 0.0613 % of ANNNNAAN 8-mers | 0.071 % of ANNNNAAN 8-mers |
| AAGGGAAG | 0.05 % of ANNNNAAN 8-mers | 0.0541 % of ANNNNAAN 8-mers | 0.0511 % of ANNNNAAN 8-mers | 0.0388 % of ANNNNAAN 8-mers |
| ATCCGAAC | 0.0217 % of ANNNNAAN 8-mers | 0.0219 % of ANNNNAAN 8-mers | 0.0238 % of ANNNNAAN 8-mers | 0.0198 % of ANNNNAAN 8-mers |
| AACGAAAA | 0.0522 % of ANNNNAAN 8-mers | 0.0529 % of ANNNNAAN 8-mers | 0.0597 % of ANNNNAAN 8-mers | 0.0462 % of ANNNNAAN 8-mers |
| ACTCAAAC | 0.0187 % of ANNNNAAN 8-mers | 0.027 % of ANNNNAAN 8-mers | 0.03 % of ANNNNAAN 8-mers | 0.0149 % of ANNNNAAN 8-mers |
| AATTAAAG | 0.187 % of ANNNNAAN 8-mers | 0.22 % of ANNNNAAN 8-mers | 0.112 % of ANNNNAAN 8-mers | 0.121 % of ANNNNAAN 8-mers |
| ATTACAAC | 0.0313 % of ANNNNAAN 8-mers | 0.042 % of ANNNNAAN 8-mers | 0.0258 % of ANNNNAAN 8-mers | 0.0223 % of ANNNNAAN 8-mers |
| AGTCTAAA | 0.037 % of ANNNNAAN 8-mers | 0.0501 % of ANNNNAAN 8-mers | 0.0398 % of ANNNNAAN 8-mers | 0.0504 % of ANNNNAAN 8-mers |
| AGTCAAAA | 0.164 % of ANNNNAAN 8-mers | 0.117 % of ANNNNAAN 8-mers | 0.265 % of ANNNNAAN 8-mers | 0.115 % of ANNNNAAN 8-mers |
| AACACAAA | 0.0454 % of ANNNNAAN 8-mers | 0.0443 % of ANNNNAAN 8-mers | 0.0648 % of ANNNNAAN 8-mers | 0.0438 % of ANNNNAAN 8-mers |
| AGAGTAAA | 0.0564 % of ANNNNAAN 8-mers | 0.0386 % of ANNNNAAN 8-mers | 0.0605 % of ANNNNAAN 8-mers | 0.0512 % of ANNNNAAN 8-mers |
| ATCTCAAG | 0.0313 % of ANNNNAAN 8-mers | 0.0368 % of ANNNNAAN 8-mers | 0.039 % of ANNNNAAN 8-mers | 0.0413 % of ANNNNAAN 8-mers |
| ACTGTAAT | 0.0572 % of ANNNNAAN 8-mers | 0.0788 % of ANNNNAAN 8-mers | 0.0464 % of ANNNNAAN 8-mers | 0.0504 % of ANNNNAAN 8-mers |
| AGTACAAG | 0.029 % of ANNNNAAN 8-mers | 0.0253 % of ANNNNAAN 8-mers | 0.0359 % of ANNNNAAN 8-mers | 0.0297 % of ANNNNAAN 8-mers |
| AATGCAAG | 0.0671 % of ANNNNAAN 8-mers | 0.0512 % of ANNNNAAN 8-mers | 0.0749 % of ANNNNAAN 8-mers | 0.0644 % of ANNNNAAN 8-mers |
| AATATAAC | 0.05 % of ANNNNAAN 8-mers | 0.0817 % of ANNNNAAN 8-mers | 0.0589 % of ANNNNAAN 8-mers | 0.0578 % of ANNNNAAN 8-mers |
| ACAGCAAT | 0.0286 % of ANNNNAAN 8-mers | 0.0288 % of ANNNNAAN 8-mers | 0.0281 % of ANNNNAAN 8-mers | 0.0215 % of ANNNNAAN 8-mers |
